Assay results: PubChem BioAssay (Tox21)
Records with an inconclusive call do not appear. Calls of active or inactive are those of the source. Calls come from the whole dose curve; as a rule, active = well fitted cell-killing curve with a large enough effect in the repeat runs; inconclusive = weak or mixed curves, or effect the other way; inactive = flat fitted curve, though single readings scatter.

test: qHTS RealTime-Glo MT Cell Viability Assay in HEK293 cells - 8 hour (AID 1224887); details: RealTime-Glo luminescence; series mostly up to 76.8 µM; note: top concentration of the series differs between compounds; nearly all actives have a fitted effect of over 50% in size
Description: U.S. Tox21 Program National Center for Advancing Translational Sciences [NCATS] NIH Chemical Genomics Center [NCGC] U.S. Environmental Protection Agency [EPA] National Institutes of Environmental Health Sciences [NIEHS] National Toxicology Program [NTP] U.S. Food and Drug Administration [FDA] Tox21 Assay Overview: Measure of cell viability is critical in the cell-base assay. Analysis of cell viability is necessary for the characterization of cell responses to cytotoxic drugs and environmental stress. A RealTime-Glo MT Cell Viability Assay to monitor cell viability in real time of continues cell culture during 40 hours of compound treatment was used to screen Tox21 10K library compounds in Hek293 cells. The RealTime-Glo MT Cell Viability Assay is a nonlytic, homogeneous, bioluminescent method to measure cell viability in real time using a simple, plate-based method. The assay involves adding NanoLuc luciferase and a cell-permeant prosubstrate to cells in culture. Viable cells reduce the proprietary prosubstrate to generate a substrate for NanoLuc luciferase. This substrate diffuses from cells into the surrounding culture medium, where it is rapidly used by the NanoLuc Enzyme to produce a luminescent signal. The signal correlates with the number of viable cells, making the assay well suited for cytotoxicity studies.
Tox21 Assay Protocol Summary: The mixture of Hek293 cell suspension and reagents were dispensed at 600cells/6 ul/well in 1536-well tissue culture treated black solid bottom plates using a Multidrop dispenser. After the assay plates were incubated at a 37 C/5% CO2 incubator for 5 hours, 23 nL of compounds dissolved in DMSO, positive and negative controls was transferred to the assay plate by a pintool work station. The plates were incubated at 37 C for 40 hours. The luminescence intensity were measured at 0h, 8h, 16h, 24h, 32h and 40h time points using ViewLux plate reader during compound treatment.

SMILES | outcome
C#CCN(C)[C@H](C)Cc1ccccc1 | inactive
[N-]=[N+]=[N-] | inactive
Cn1cc(-c2ccccc2)c(=O)c(-c2cccc(C(F)(F)F)c2)c1 | inactive
O=[N+]([O-])c1ccc([As](=O)(O)O)cc1 | inactive
CCCCN(CC)C(=O)SCCC | inactive
CC1C=[C-]C=C1.[C-]#[O+].[C-]#[O+].[C-]#[O+].[Mn] | inactive
Clc1ccc(Cl)cc1 | inactive
COC(=O)NS(=O)(=O)c1ccc(N)cc1 | inactive
COP(N)(=O)SC (stereo not given) | inactive
O=S(=O)(c1ccc(O)cc1)c1ccc(O)cc1 | inactive
CCCCOC(=O)c1ccccc1C(=O)OCCCC | inactive
CON(C)C(=O)Nc1ccc(Cl)c(Cl)c1 | inactive
Nc1ccc(Oc2ccc(N)cc2)cc1 | inactive
C=C(C)CCl | inactive
Nc1ccc(Cc2ccc(N)cc2)cc1 | inactive
c1ccc2c(c1)Oc1ccccc1O2 | inactive
CCOP(=S)(OCC)Oc1cnc2ccccc2n1 | inactive
Clc1cccc(Cl)c1Cl | inactive
BrCCBr | inactive
CC(=O)C=C(C)C | inactive

SMILES | outcome
CC(Oc1ccc(Cl)cc1Cl)C(=O)O (stereo not given) | inactive
C#CC(C)(C)NC(=O)c1cc(Cl)cc(Cl)c1 | inactive
C1CC2OC2CC1C1CO1 (stereo not given) | inactive
COC(=O)c1ccccc1N | inactive
C=CCO | inactive
COC(=O)c1ccccc1C(=O)OC | inactive
CCc1cccc(C)c1N(C(=O)CCl)C(C)COC (stereo not given) | inactive
Nc1ccccc1C(=O)O | inactive
O=c1ccc(=O)[nH][nH]1 | inactive
CCCCCCCCCl | inactive
Cc1cc(Cl)ccc1O | inactive
CC(C)(C)OOC(C)(C)C | inactive
CN(C)[C@@H]1C(=O)C(C(N)=O)=C(O)[C@@]2(O)C(=O)C3=C(O)c4c(O)cccc4[C@@](C)(O)[C@H]3C[C@@H]12 | inactive
CCN(CC)c1ccccc1 | inactive
Cc1ccccc1O | inactive
Nc1ccc(Br)cc1 | inactive
CN1C(=O)CN=C(c2ccccc2)c2cc(Cl)ccc21 | inactive
CC(C)(Cl)Cl | inactive
c1ccc(OP(Oc2ccccc2)Oc2ccccc2)cc1 | inactive
C=CC(N)=O | inactive
